Assay results from PubChem BioAssay (NCI).
The panel holds about 83,000 compounds, 20% with a hit somewhere; the sample as a whole holds those more often.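 In brief: 96-well plates, 48 h treatment, single concentration, percent growth endpoint.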 Calls of active or inactive are those of the source. The calls were made as follows: active = growth percent below 10; inactive = the rest.

Columns and labels:
Assay in all cases: NCI-60 one-dose screen, 48 h (100 = growth as untreated, 0 = no growth, -100 = all killed)
Details in all cases: 10 µM unless noted
NCI-H23 lung = system: NCI-H23 lung
NCI-H226 lung = system: NCI-H226 lung
NCI-H322M lung = system: NCI-H322M lung
HOP-62 NSCLC = system: HOP-62 NSCLC
NCI-H460 lung = system: NCI-H460 lung
HOP-92 NSCLC = system: HOP-92 NSCLC
NCI-H522 lung = system: NCI-H522 lung
A549/ATCC NSCLC = system: A549/ATCC NSCLC
786-0 renal = system: 786-0 renal
COLO 205 colon = system: COLO 205 colon

Measured: growth

CCN1CCN(c2nc(NNC(=O)c3ccccc3)nc(N3CCN(C(c4ccccc4)c4ccccc4)CC3)n2)CC1
active: NCI-H460 lung 3.33% | COLO 205 colon -57%
inactive: NCI-H23 lung 67.5% | NCI-H226 lung 73% | NCI-H322M lung 90.3% | HOP-62 NSCLC 79.7% | HOP-92 NSCLC 59.3% | NCI-H522 lung 65.8% | A549/ATCC NSCLC 54.2% | 786-0 renal 66.4%

COc1ccc(C2=Nn3c(nnc3-n3nc(C)cc3C)SC2)cc1
active: NCI-H460 lung 4.1% | NCI-H522 lung -9.16% | COLO 205 colon -42.5%
inactive: NCI-H23 lung 30.2% | NCI-H226 lung 57.4% | NCI-H322M lung 44.6% | HOP-62 NSCLC 29.7% | HOP-92 NSCLC 11.2% | A549/ATCC NSCLC 10.2% | 786-0 renal 17.7%

COc1cccc(/C=C2\Oc3cc(OCCCN4CCCC4)ccc3C2=O)c1OC
inactive: NCI-H23 lung 96.8% | NCI-H226 lung 86% | NCI-H322M lung 92.8% | HOP-62 NSCLC 97.7% | NCI-H460 lung 96.2% | HOP-92 NSCLC 91.2% | NCI-H522 lung 91.5% | A549/ATCC NSCLC 97.2% | 786-0 renal 98.5% | COLO 205 colon 105%

FC(F)(F)c1ccccc1-c1cn2c(ccc3ccccc32)n1
inactive: NCI-H23 lung 85.3% | NCI-H226 lung 77.5% | NCI-H322M lung 96.1% | HOP-62 NSCLC 60.4% | NCI-H460 lung 85.3% | HOP-92 NSCLC 79.9% | NCI-H522 lung 49% | A549/ATCC NSCLC 80% | 786-0 renal 94.9% | COLO 205 colon 102%

Cc1ccc(-c2nc(C#N)c(S(=O)(=O)n3nc(-c4ccccc4)cc3N)o2)cc1
active: NCI-H522 lung -12% | COLO 205 colon -44.1%
inactive: NCI-H23 lung 97.4% | NCI-H226 lung 78.3% | NCI-H322M lung 97.3% | HOP-62 NSCLC 87.6% | NCI-H460 lung 109% | HOP-92 NSCLC 89.1% | A549/ATCC NSCLC 94.4% | 786-0 renal 84%

c1cc2[nH]ncc2cc1-c1nc2ccc3[nH]ncc3c2c2c1CCC2
active: NCI-H522 lung 6.78%
inactive: NCI-H23 lung 70.2% | NCI-H226 lung 42.5% | NCI-H322M lung 58% | HOP-62 NSCLC 47.6% | NCI-H460 lung 31.5% | HOP-92 NSCLC 42.5% | A549/ATCC NSCLC 39.4% | 786-0 renal 49.7% | COLO 205 colon 25.7%

Cc1nc2ncccc2nc1Nc1ccc(S(=O)(=O)Nc2ccccn2)cc1
inactive: NCI-H23 lung 90.6% | NCI-H226 lung 94.5% | NCI-H322M lung 96.1% | HOP-62 NSCLC 97% | NCI-H460 lung 106% | HOP-92 NSCLC 54.3% | NCI-H522 lung 81.6% | A549/ATCC NSCLC 101% | 786-0 renal 94.9% | COLO 205 colon 98.5%

C=C1CCC2C3(C)COC(c4ccccc4)OC3CCC2(C)C1/C=C/C1=CCOC1=O (stereo not given)
inactive: NCI-H23 lung 74.6% | NCI-H226 lung 85.8% | NCI-H322M lung 64.3% | HOP-62 NSCLC 113% | NCI-H460 lung 93.6% | HOP-92 NSCLC 68.4% | NCI-H522 lung 63.6% | A549/ATCC NSCLC 43.5% | 786-0 renal 94.3% | COLO 205 colon 17.4%

CC(C)C1=CC2=C(C=O)C[C@@H]3[C@](C)(CCC[C@@]3(C)C(=O)OCC#CCN3CCCC3)[C@H]2CC1
inactive: NCI-H23 lung 62.2% | NCI-H226 lung 75.7% | NCI-H322M lung 96.2% | HOP-62 NSCLC 84.9% | NCI-H460 lung 76.8% | HOP-92 NSCLC 45.9% | NCI-H522 lung 59.9% | A549/ATCC NSCLC 67.4% | 786-0 renal 75.2% | COLO 205 colon 86.5%

O=C(CSc1nc2ccccc2[nH]1)c1ccc(N2CCOCC2)cc1
inactive: NCI-H23 lung 92.9% | NCI-H226 lung 97.6% | NCI-H322M lung 99.5% | HOP-62 NSCLC 104% | NCI-H460 lung 104% | HOP-92 NSCLC 104% | NCI-H522 lung 102% | A549/ATCC NSCLC 102% | 786-0 renal 96.4% | COLO 205 colon 117%

Clc1ccc(-c2nc3ccccc3s2)cc1Cl
inactive: NCI-H23 lung 94.2% | NCI-H226 lung 87.2% | NCI-H322M lung 110% | HOP-62 NSCLC 104% | NCI-H460 lung 96.4% | HOP-92 NSCLC 84.1% | NCI-H522 lung 82.7% | A549/ATCC NSCLC 97.7% | 786-0 renal 103% | COLO 205 colon 111%

Cc1c(C(N)=O)sc2c1c(=O)n(Cc1ccccc1)c1nnc(Nc3ccccc3)n21
inactive: NCI-H23 lung 101% | NCI-H226 lung 106% | NCI-H322M lung 105% | HOP-62 NSCLC 89.1% | NCI-H460 lung 119% | HOP-92 NSCLC 101% | NCI-H522 lung 87.1% | A549/ATCC NSCLC 94.4% | 786-0 renal 105% | COLO 205 colon 101%

O=C(NCCCNc1nccc(-n2ccc3cccnc32)n1)c1c(F)cccc1F
inactive: NCI-H23 lung 101% | NCI-H226 lung 99.4% | NCI-H322M lung 103% | HOP-62 NSCLC 101% | NCI-H460 lung 104% | HOP-92 NSCLC 110% | NCI-H522 lung 101% | A549/ATCC NSCLC 102% | 786-0 renal 98% | COLO 205 colon 113%

Cc1ccc(S(=O)(=O)NCCNc2cc(-c3cn(C(C)(C)C)nc3-c3cccc(O)c3)ccn2)cc1
inactive: NCI-H23 lung 74.7% | NCI-H226 lung 61.8% | NCI-H322M lung 82.2% | HOP-62 NSCLC 93.3% | NCI-H460 lung 60.8% | HOP-92 NSCLC 75.1% | NCI-H522 lung 68.1% | A549/ATCC NSCLC 70.6% | 786-0 renal 68.5% | COLO 205 colon 18.1%

Cc1ccc(CSC(=N)N)cc1C
inactive: NCI-H23 lung 108% | NCI-H226 lung 104% | NCI-H322M lung 111% | HOP-62 NSCLC 110% | NCI-H460 lung 109% | HOP-92 NSCLC 67.4% | NCI-H522 lung 101% | A549/ATCC NSCLC 103% | 786-0 renal 103% | COLO 205 colon 107%

Cc1csc(NC(c2ccccc2)c2c(C)nc3ccccn23)n1 (stereo not given)
inactive: NCI-H23 lung 95.6% | NCI-H226 lung 94.8% | NCI-H322M lung 104% | HOP-62 NSCLC 95.4% | NCI-H460 lung 102% | HOP-92 NSCLC 68.4% | NCI-H522 lung 95.3% | A549/ATCC NSCLC 99.1% | 786-0 renal 100% | COLO 205 colon 106%

O=[N+]([O-])c1ccc(/C=C/C2(CCl)OCCO2)cc1
inactive: NCI-H23 lung 90.9% | NCI-H226 lung 101% | NCI-H322M lung 152% | HOP-62 NSCLC 116% | NCI-H460 lung 117% | HOP-92 NSCLC 84.2% | A549/ATCC NSCLC 105% | 786-0 renal 85.6% | COLO 205 colon 107%
active: NCI-H522 lung -15.3%

FC(F)(F)c1cccc(-c2cn3c(ccc4ccccc43)n2)c1
inactive: NCI-H23 lung 79.3% | NCI-H226 lung 94.6% | NCI-H322M lung 97.5% | HOP-62 NSCLC 76.7% | NCI-H460 lung 97% | HOP-92 NSCLC 102% | NCI-H522 lung 81.8% | A549/ATCC NSCLC 95.4% | 786-0 renal 101% | COLO 205 colon 109%

COc1cc(-c2nn(-c3cccc(NC(=O)c4ccc(N5CCOCC5)c(C(F)(F)F)c4)c3)cc2-c2ccncc2)ccc1Cl
inactive: NCI-H23 lung 15.6% | NCI-H226 lung 42.5% | NCI-H322M lung 54.2% | HOP-62 NSCLC 29.5% | HOP-92 NSCLC 11.5%
active: NCI-H460 lung 5.02% | NCI-H522 lung 0.2% | A549/ATCC NSCLC 3.58% | 786-0 renal -3.26% | COLO 205 colon -43.4%

CC(C)(C)n1cc(-c2ccnc(NCCCNS(=O)(=O)c3ccc(Cl)cc3)c2)c(-c2cccc(O)c2)n1
active: HOP-62 NSCLC 9.75% | NCI-H460 lung -66.7% | HOP-92 NSCLC -2.33% | NCI-H522 lung -55.7% | A549/ATCC NSCLC 9.33% | 786-0 renal -35.2% | COLO 205 colon -86.8%
inactive: NCI-H23 lung 14% | NCI-H226 lung 14% | NCI-H322M lung 10.6%

O=S(=O)(NCCNc1nccc(-c2c(-c3ccc(O)cc3)nc3sccn23)n1)c1cccc2ccccc12
inactive: NCI-H23 lung 98.1% | NCI-H226 lung 102% | NCI-H322M lung 98.1% | HOP-62 NSCLC 106% | NCI-H460 lung 106% | HOP-92 NSCLC 94.9% | NCI-H522 lung 91.5% | A549/ATCC NSCLC 98.2% | 786-0 renal 96.6% | COLO 205 colon 109%

OC(c1cc2cc(Br)ccc2c2cc(Br)ccc12)C1CCCCN1 (stereo not given)
active: NCI-H23 lung -75.4% | NCI-H226 lung -70.1% | NCI-H322M lung -84.9% | HOP-62 NSCLC -84.1% | NCI-H460 lung -71.7% | HOP-92 NSCLC -88.9% | NCI-H522 lung -86.1% | A549/ATCC NSCLC -81.3% | 786-0 renal -41.6% | COLO 205 colon -89.9%

NC1=NN(O)C2=CC([N+](=O)[O-])C=CC2=N1 (stereo not given)
inactive: NCI-H23 lung 97% | NCI-H226 lung 110% | NCI-H322M lung 113% | HOP-62 NSCLC 98.9% | NCI-H460 lung 110% | HOP-92 NSCLC 94.1% | NCI-H522 lung 94.2% | A549/ATCC NSCLC 110% | 786-0 renal 103% | COLO 205 colon 111%

Cc1ccc(C(=O)NCCCNc2nccc(-n3ccc4cccnc43)n2)cc1
inactive: NCI-H23 lung 102% | NCI-H226 lung 93.4% | NCI-H322M lung 91.6% | HOP-62 NSCLC 104% | NCI-H460 lung 109% | HOP-92 NSCLC 96.4% | NCI-H522 lung 88% | A549/ATCC NSCLC 93.4% | 786-0 renal 93.7% | COLO 205 colon 103%

N/C(=N\C(N)=N\c1nc2ccccc2s1)c1cccc(Br)c1
active: HOP-62 NSCLC -0.459% | A549/ATCC NSCLC -40.6%
inactive: NCI-H23 lung 77% | NCI-H226 lung 71.6% | NCI-H322M lung 81% | NCI-H460 lung 76.4% | HOP-92 NSCLC 96.7% | NCI-H522 lung 80% | 786-0 renal 98.4% | COLO 205 colon 115%
